The values below come from PubChem BioAssay (NCATS).

Each structure is given as a SMILES string. Inconclusive results are not listed. Values without a mark were called inactive. Activity calls are given as the source filed them. Calls follow the shape of the dose curve; as a rule, active = well fitted cell-killing curve with a large enough effect; inconclusive = small, poorly fitted or top-dose-only effect, or effect the other way; inactive = no such curve, though single readings can be large or run the other way.
Potency is read from the fitted curve at half-maximal effect.

The experiment is described as follows: Quantitative High-Throughput drug screen in 47 multiple myeloma cell lines against the NCATS MIPE library collection: KHM11_PLB cell viability assay (AID 1918962). Also: nearly all actives have a fitted effect of over 35% in size. The conditions noted are these: KHM11 myeloma cell viability, CellTiter-Glo ATP luminescence, 48 h; series mostly up to 45.8 µM; viability, % of DMSO control: at the top concentration. From the text:
PI: Beverly A. Mock Ph.D.
Laboratory of Cancer Biology and Genetics,
Center for Cancer Research, National Cancer Institute,
National Institute of Health, Bethesda, Maryland
Drug resistance and disease progression are common in multiple myeloma (MM) patients, underscoring the need for new therapeutic combinations. […] We hypothesized that effective combinations would reduce MYC expression and enhance p16 activity. […] These preclinical data identify potentially useful drug combinations for evaluation in drug-resistant MM and reveal potential mechanisms of combined drug sensitivity.
Described herein is the primary MIPE qHTS used to cherrypick compounds. Validated compounds were then further tested for potential synergistic activiy.
[1] Peat TJ, Gaikwad SM, Dubois W, Gyabaah-Kessie N, Zhang S, Gorjifard S, Phyo Z, Andres M, Hughitt VK, Simpson RM, Miller MA, Girvin AT, Taylor A, Williams D, D'Antonio N, Zhang Y, Rajagopalan A, Flietner E, Wilson K, Zhang X, Shinn P, Klumpp-Thomas C, McKnight C, Itkin Z, Chen L, Kazandijian D, Zhang J, Michalowski AM, Simmons JK, Keats J, Thomas CJ, Mock BA. Drug combinations identified by high-throughput screening promote cell cycle transition and upregulate Smad pathways in myeloma. Cancer Lett. 2023 Aug 1;568:216284. doi: 10.1016/j.canlet.2023.216284. Epub 2023 Jun 24. PMID: 37356470; PMCID: PMC10408729.
SEQUENCE No. (e.g., 1, 2, 3, etc.); […] (e.g., Cells, Incubation, Reagent, etc.); VALUE and DESCRIPTION.
1; Cells; 5 uL; white, solid bottom 1536-well Greiner assay plate.
2; Compounds; 23 nL; Kalypsis pin tool (Wako USA) equipped with a 1536-well pin head to transfer to the assay plates.
3; Incubation; 48 hours; 37C incubation.
4; Reagent;5uL; CellTiter Glo (Promega).
5; Detector; 425V; Luminescence; Viewlux PerkinElmer.
NOTES (numbers refer to Sequence numbers above)
1. The cell-based screening methods employed in this study were like those previously published. Briefly, the corresponding myeloma cell lines were screened in 1,536-well plates with 500 cells, 5-uL per well for inhibition of cell viability (assessed by measuring ATP levels with CellTiterGlo).
2. NCATS MIPE 4.0 library of approved and investigational drugs were added using the Kalypsis pin tool. Wells treated with DMSO only for 100% viability and media only wells for 0% viability were used as controls.
3. The assay plates were covered and incubated for 48 hours in a 37C, 5% CO2 incubator with controlled humidity.
4. After 48 hours, CellTilter-GloTM luminescent substrate mix (Promega) reagent was added to the assay plate and plates we incubated for 5 min at room temperature.
5. Signal was measured as median relative luminescence units on a ViewLux (PerkinElmer) multiplate reader.
[1] Heske CM, Davis MI, Baumgart JT, Wilson K, Gormally MV, Chen L, Zhang X, Ceribelli M, Duveau DY, Guha R, Ferrer M, Arnaldez FI, Ji J, Tran HL, Zhang Y, Mendoza A, Helman LJ, Thomas CJ. Matrix Screen Identifies Synergistic Combination of PARP Inhibitors and Nicotinamide Phosphoribosyltransferase (NAMPT) Inhibitors in Ewing Sarcoma. Clin Cancer Res. 2017 Dec 1;23(23):7301-7311. doi: 10.1158/1078-0432.CCR-17-1121. Epub 2017 Sep 12. PMID: 28899971; PMCID: PMC6636827.
In general terms: In ATP-based viability assays light output follows the ATP content of the culture.
`O=C(Nc1ccc(OC(F)(F)F)cc1)c1sccc1NCc1ccnc2ccccc12`: the “viability, % of DMSO control” value was 104%.

With `O=C(CC12CC3CC(CC(C3)C1)C2)Nc1cccc2nc(NCCNCCO)ccc12`, the Potency is 5.26 µM (active).

As to `Cc1cccc2c1CC[C@H](CN1CCC(c3c(Cl)cccc3Cl)CC1)C[C@@H]2O`, the Potency was 20.9 µM (active).

Regarding `CC[C@@H]([C@H](C)O)n1ncn(-c2ccc(N3CCN(c4ccc(OCC5CO[C@@](Cn6cncn6)(c6ccc(F)cc6F)C5)cc4)CC3)cc2)c1=O` (stereo not given in full), the “viability, % of DMSO control” value was 110%.

Turning to `NCC1CCC(C(=O)O)CC1` (stereo not given), the Potency is 4.18 µM (active).

Take `Cc1ccccc1-n1c(Cn2nc(-c3cccc(O)c3)c3c(N)ncnc32)nc2cccc(C)c2c1=O`: the Potency was 18.7 µM (active).

For `CCC(=C(CC)c1ccc(O)cc1)c1ccc(O)cc1`, the “viability, % of DMSO control” value was 120%.

In the case of `COc1cc(Cl)cn2c(-c3cccc(NC4CNC4)n3)cnc12`, the Potency was 18.7 µM (active).

As for `CC(C)(C)c1nc(-c2cccc(NS(=O)(=O)c3c(F)cccc3F)c2F)c(-c2ccnc(N)n2)s1`, the Potency is 5.9 µM (active).

Turning to `Cc1c(-c2cccc3c(CCCOc4cccc5ccccc45)c(C(=O)O)n(Cc4cccnc4)c23)c(COc2ccc(N3CCN([S+](=O)([O-])N(C)C)CC3)cc2)nn1C`, the Potency is 20.9 µM (active).

For the molecule `OC[C@H]1O[C@@H](OCCc2ccc(O)cc2)[C@H](O)[C@@H](O)[C@H]1O`, the “viability, % of DMSO control” value was 120%.

Take `COc1ccc2nc3cc(Cl)ccc3c(Nc3cc(CN4CCCC4)c(O)c(CN4CCCC4)c3)c2n1`: the Potency was 20.9 µM (active).

In the case of `O=C(Nc1ccccc1)Nc1ccc(-c2ccc(C(=O)[C@H]3CCC[C@H]3C(=O)O)cc2)cc1`, the “viability, % of DMSO control” value is 107%.

As to `CCc1cccc(CC)c1NC(=O)N1Cc2[nH]nc(NC(=O)c3ccc(N4CCN(C)CC4)cc3)c2C1`, the Potency is 16.6 µM (active).

For `N[C@@H](CC(=O)N1CCn2c(nnc2C(F)(F)F)C1)Cc1cc(F)c(F)cc1F`, the “viability, % of DMSO control” value is 119%.

Take `O=C1CCCC(=O)C1C(=O)c1ccc(C(F)(F)F)cc1[N+](=O)[O-]`: the “viability, % of DMSO control” value is 123%.

Consider `C[C@@H]1[C@H](C)CC[C@]2(C(=O)O)CC[C@]3(C)C(=CC[C@@H]4[C@@]5(C)CC[C@H](O)C(C)(C)[C@H]5CC[C@]43C)[C@@H]12`, for which the “viability, % of DMSO control” value is 76.4% [at 92.2 µM].

`Cc1[nH]c(C=C2C(=O)Nc3ccc(S(=O)(=O)N(C)c4cccc(Cl)c4)cc32)c(C)c1C(=O)N1CCN(C)CC1`: the Potency is 18.7 µM (active).

With `CNC(=O)[C@H](Cc1ccccc1)NC(=O)[C@H](CC(C)C)[C@H](CSc1cccs1)C(=O)NO`, the “viability, % of DMSO control” value was 69.9%.

As to `CN1CC(=O)N2C(Cc3c([nH]c4ccccc34)[C@H]2c2ccc3c(c2)OCO3)C1=O` (stereo not given in full), the “viability, % of DMSO control” value was 87.7%.

As to `Cc1cn([C@@H]2C[C@@H](O)[C@H](CO)O2)c(=O)[nH]c1=O`, the “viability, % of DMSO control” value is 122%.

On to `CCN1C[C@H](C)n2c(c(O)c3c(=O)n(Cc4ccc(F)c(Cl)c4)nc(C(=O)NC)c32)C1=O`, for which the “viability, % of DMSO control” value is 107%.

Consider `CN1C(=O)C[C@H](C(=O)N[C@@H](Cc2cnc[nH]2)C(=O)N2CCC[C@@H]2C(N)=O)NC1=O`, for which the “viability, % of DMSO control” value is 86%.

As to `CCN(CC)CCCCNc1nc2cc(Cl)c(Cl)cc2nc1-c1ccc(-c2cccs2)s1`, the Potency is 10.5 µM (active).

For `CC1=C(C(=O)Nc2cc3cn[nH]c3cc2F)C(c2ccc(C(F)(F)F)cc2)CC(=O)N1` (stereo not given), the “viability, % of DMSO control” value is 116%.

For the molecule `O=C(O)CCC=CCC[C@@H]1[C@H](N2CCCCC2)[C@@H](O)C[C@@H]1OCc1ccc(-c2ccccc2)cc1`, the “viability, % of DMSO control” value was 130%.

In the case of `C=CC[N+]1([C@H]2C[C@H]3[C@@H]4CC[C@H]5C[C@H](O)[C@@H](N6CCOCC6)C[C@]5(C)[C@@H]4CC[C@]3(C)[C@H]2OC(C)=O)CCCC1`, the “viability, % of DMSO control” value is 141%.

Consider `C[C@@H](N)c1ccc(C(=O)Nc2ccnc3[nH]ccc23)cc1`, for which the Potency was 20.9 µM (active).

Regarding `CCOc1ccccc1N=Nc1c(C)[nH]n(-c2nc(-c3ccccc3)cs2)c1=O`, the “viability, % of DMSO control” value is 120%.

With `O=C(c1ccc(C=Cc2n[nH]c3ccccc23)cc1)N1CCNCC1`, the Potency is 0.833 µM (active).

In the case of `CSc1cccc(Nc2ncc3cc(-c4c(Cl)cccc4Cl)c(=O)n(C)c3n2)c1`, the Potency was 0.0332 µM (active).

For the molecule `CN1CCN2c3ncccc3Cc3ccccc3C2C1` (stereo not given), the “viability, % of DMSO control” value is 85.3%.

As to `CCNC(=O)c1noc(-c2cc(C(C)C)c(O)cc2O)c1-c1ccc(CN2CCOCC2)cc1`, the Potency was 0.0833 µM (active).

As to `CCOC(=O)[C@H]1O[C@H]1C(=O)N[C@@H](CC(C)C)C(=O)NCCC(C)C`, the “viability, % of DMSO control” value is 98.3%.

For the molecule `O=C(c1ccc(C(=O)N2CCC(N3CCCC3)CC2)c(Nc2ccccc2)c1)N1CCC(N2CCCC2)CC1`, the “viability, % of DMSO control” value is 134%.

Take `COc1cc2nc(-c3cc(F)ccc3O)nc(N[C@@H]3CNC[C@@H]3C(C)(C)O)c2cc1OC`: the Potency was 0.0743 µM (active).

As to `Cc1ccc(NC(=O)Nc2cc(C(F)(F)F)ccc2F)cc1Nc1ccc2c(c1)NC(=O)C2=Cc1ccc[nH]1`, the Potency was 7.43 µM (active).

For `CN1CC(=O)NC1=NC(=O)Nc1cccc(Cl)c1`, the Potency was 14.8 µM (active).

Consider `CN(C)c1ccccc1CN1CCCN(Cc2ccccc2N(C)C)C1c1ccncc1`, for which the Potency was 3.32 µM (active).

`Nc1ncnc2c1c(-c1cccc(OCc3ccccc3)c1)cn2C1CC(CN2CCC2)C1` (stereo not given): the Potency was 16.6 µM (active).
